This note sets out measurements from PubChem BioAssay (NCI).

Some test systems named below: NCI-H23 lung; NCI-H322M lung; HOP-62 NSCLC; NCI-H460 lung; HOP-92 NSCLC; NCI-H522 lung; A549/ATCC NSCLC; 786-0 renal; COLO 205 colon; DU-145 prostate; K-562 leukemia; MALME-3M melanoma; MDA-MB-231 breast; RXF 393 renal; SF-268 CNS; SF-295 CNS; SF-539 CNS; UACC-257 melanoma; M14 melanoma; HCT-15 colon.
Holding throughout (assay): NCI-60 one-dose screen, 48 h (100 = growth as untreated, 0 = no growth, -100 = all killed)
Details in all cases: 10 µM unless noted

This is part of a sample that, as a whole, favours compounds with a hit. Of some 83,000 tested, about 20% had one in any assay.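 A percent growth of 40 corresponds to 60% growth inhibition; 0 means no net growth; -100 means all cells died. Active threshold: below 10.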 Unmarked numbers belong to inactive results. Calls of active or inactive are those of the source.

Consider `COc1ccc(C(=O)C2CC2c2ccc(Cl)cc2)cc1` (stereo not given), for which the growth is 95.1% in the assay on NCI-H23 lung; 82.7% with NCI-H322M lung; 115% in the assay with HOP-62 NSCLC; 94.2% in the assay on NCI-H460 lung; 92.7% in the assay on HOP-92 NSCLC; 68.2% in the assay with NCI-H522 lung. Further, the growth was 82.8% in the assay on A549/ATCC NSCLC; 89% with 786-0 renal; 106% in the assay on COLO 205 colon; 97.5% in the assay with DU-145 prostate; 76.1% in the assay on K-562 leukemia; 94.8% in the assay with MALME-3M melanoma. The growth in the assay on MDA-MB-231 breast is 86.4%; in the assay on RXF 393 renal it was 95.5%; with SF-268 CNS it was 78.8%; with SF-295 CNS it was 141%; in the assay with SF-539 CNS, 98.6%; in the assay on UACC-257 melanoma, 94.2%. For the same molecule, the growth in the assay on M14 melanoma was 92%; with HCT-15 colon it was 97.9%.
Regarding `COc1ccc(/C=C2\NC(=O)NC2=O)cc1O`, the growth was 98.1% in the assay with NCI-H23 lung; 109% in the assay with NCI-H322M lung; 108% with HOP-62 NSCLC; 98.4% in the assay on NCI-H460 lung; 89.2% in the assay on HOP-92 NSCLC; 98% with NCI-H522 lung. In addition, the growth in the assay on A549/ATCC NSCLC is 99.1%; in the assay on 786-0 renal it was 97.8%; with COLO 205 colon it was 117%; in the assay on DU-145 prostate, 116%; in the assay with K-562 leukemia, 106%; with MALME-3M melanoma, 105%. For the same molecule, the growth in the assay on MDA-MB-231 breast is 114%; with RXF 393 renal, 111%; with SF-268 CNS, 106%; with SF-295 CNS, 94.2%; in the assay with SF-539 CNS, 106%; with UACC-257 melanoma it was 99.4%. Also, the growth in the assay with M14 melanoma was 89.8%; in the assay with HCT-15 colon it was 99%.
Turning to `COc1cc(/C=C2\CCC/C(=C\c3cc(CN4CCCCC4)c(O)c(OC)c3)C2=O)cc(CN2CCCCC2)c1O`, the growth is 74.6% with NCI-H23 lung; 85.9% in the assay with NCI-H322M lung; 88.1% in the assay with HOP-62 NSCLC; 72.7% with NCI-H460 lung; 47% in the assay with HOP-92 NSCLC; 87% with NCI-H522 lung. Further, the growth with A549/ATCC NSCLC was 89.7%; in the assay on 786-0 renal it was 72.4%; in the assay on COLO 205 colon it was 88.4%; with DU-145 prostate it was 83.1%; with K-562 leukemia, 38.8%; in the assay with MALME-3M melanoma it was 90.3%. The growth is 69.3% with MDA-MB-231 breast; 61.7% in the assay with RXF 393 renal; 73.5% in the assay with SF-268 CNS; 96.8% in the assay with SF-295 CNS; 73% with SF-539 CNS; 95.4% with UACC-257 melanoma. For the same molecule, the results for the growth with M14 melanoma and in the assay on HCT-15 colon were 99% and 52.3%, respectively.
Take `CN1CCN(Cc2ccc(C(=O)Nc3cncc(C#Cc4cnc5cccnn45)c3)cc2C(F)(F)F)CC1`: the growth was 47.5% in the assay on NCI-H23 lung; 54.4% in the assay with NCI-H322M lung; 70.9% in the assay on HOP-62 NSCLC; 49.2% with NCI-H460 lung; 34.4% with HOP-92 NSCLC; 40.2% in the assay on NCI-H522 lung. Moreover, the growth is 58.5% in the assay with A549/ATCC NSCLC; 57.2% with 786-0 renal; 39.3% in the assay with COLO 205 colon; 36.1% with DU-145 prostate; 6.75% (active) with K-562 leukemia; 28.3% with MALME-3M melanoma. Besides, the growth was 41% in the assay on MDA-MB-231 breast; 50.5% in the assay with RXF 393 renal; 60.3% in the assay on SF-268 CNS; 80.2% in the assay on SF-295 CNS; 32.9% in the assay with SF-539 CNS; 19.2% in the assay with UACC-257 melanoma. Further, the growth with M14 melanoma is 34.4%; in the assay with HCT-15 colon, 38.8%.
Take `O=C(CCc1nnc2sc(-c3ccc(Cl)cc3Cl)nn12)c1nc2ncccc2[nH]1`: the growth with NCI-H23 lung is -40.7% (active); in the assay on NCI-H322M lung, 11.7%; with HOP-62 NSCLC it was 2.87% (active); in the assay on NCI-H460 lung it was -66.8% (active); in the assay with HOP-92 NSCLC it was -62.1% (active); in the assay with NCI-H522 lung, -47.9% (active). Further, the growth with A549/ATCC NSCLC is 4.78% (active); in the assay on 786-0 renal, -31.5% (active); in the assay with COLO 205 colon, -32.5% (active); in the assay on DU-145 prostate it was -7.95% (active); with K-562 leukemia it was 6.32% (active); in the assay on MALME-3M melanoma, -47.6% (active). In addition, the growth in the assay on MDA-MB-231 breast was -43.5% (active); in the assay on RXF 393 renal, -93.1% (active); in the assay with SF-268 CNS, 36.9%; in the assay with SF-295 CNS, -56.8% (active); in the assay on SF-539 CNS, -21% (active); in the assay with UACC-257 melanoma it was -25.3% (active). The growth in the assay with M14 melanoma was -14.2% (active); with HCT-15 colon, -40.2% (active).
For `NC(=O)CSc1nc(-c2ccc(F)cc2)cc(-c2ccco2)n1`, the growth is 98.7% in the assay with NCI-H23 lung; 99.9% in the assay on NCI-H322M lung; 108% in the assay with HOP-62 NSCLC; 110% in the assay with NCI-H460 lung; 101% with HOP-92 NSCLC; 94.5% in the assay with NCI-H522 lung. In addition, the growth is 104% with A549/ATCC NSCLC; 105% in the assay on 786-0 renal; 111% in the assay on COLO 205 colon; 111% in the assay with DU-145 prostate; 103% in the assay on K-562 leukemia; 110% in the assay with MALME-3M melanoma. In addition, the growth was 98.3% in the assay with MDA-MB-231 breast; 118% in the assay on RXF 393 renal; 104% in the assay with SF-268 CNS; 102% in the assay on SF-295 CNS; 110% with SF-539 CNS; 109% with UACC-257 melanoma. For the same molecule, the growth in the assay on M14 melanoma is 98%; with HCT-15 colon, 107%.
In the case of `COc1ccc2c(c1)C=C1CSCC3=Cc4cc(OC)ccc4OC13O2`, the growth is 18.7% in the assay with NCI-H23 lung; 49.2% in the assay on NCI-H322M lung; 38.2% in the assay on HOP-62 NSCLC; 6.88% (active) in the assay on NCI-H460 lung; 44.9% with HOP-92 NSCLC; 15.1% with NCI-H522 lung. The growth in the assay on A549/ATCC NSCLC is 23.6%; in the assay with 786-0 renal, 38.6%; in the assay with COLO 205 colon it was 3.24% (active); with DU-145 prostate, 17.7%; in the assay on K-562 leukemia it was 11%; with MALME-3M melanoma it was 45.2%. Moreover, the growth with MDA-MB-231 breast is 16.4%; with RXF 393 renal, 5% (active); in the assay on SF-268 CNS it was 41.1%; in the assay on SF-295 CNS, 2.44% (active); with SF-539 CNS it was -25.4% (active); with UACC-257 melanoma it was 74.7%. Also, the results for the growth in the assay with M14 melanoma and in the assay with HCT-15 colon were 17.2% and 18.2%, respectively.
Consider `CCOc1cccc(/C=N/NC(=O)C(=O)Nc2cccc(C(F)(F)F)c2)c1O`, for which the growth with NCI-H23 lung is 43.4%; in the assay on NCI-H322M lung it was 30.7%; with HOP-62 NSCLC, 39.1%; in the assay with NCI-H460 lung, 15.2%; with HOP-92 NSCLC it was 43.8%; with NCI-H522 lung, -0.686% (active). Also, the growth was 21.3% in the assay on A549/ATCC NSCLC; 23% in the assay with 786-0 renal; 11.5% in the assay with COLO 205 colon; 39.8% in the assay on DU-145 prostate; 21.7% in the assay on K-562 leukemia; 56.7% in the assay with MALME-3M melanoma. The growth with MDA-MB-231 breast is 31.7%; in the assay with RXF 393 renal, 37.6%; with SF-268 CNS, 35.4%; in the assay on SF-295 CNS it was 10%; in the assay on SF-539 CNS, 11.7%; with UACC-257 melanoma, 5.14% (active). The growth was 13.2% in the assay on M14 melanoma and 22.3% in the assay on HCT-15 colon.
